For 17 compounds, Potency results are on record in PubChem BioAssay (Tox21).

A short description of test [1]: qHTS assay to identify small molecule antagonists of the thyroid receptor (TR) signaling pathway - cell viability counter screen (AID 743064). Also: nearly all actives have a fitted effect of over 50% in size. In outline:
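Fluorescence from CellTiter-Fluor, added after 23.5 h exposure at 37 °C, reported viability of GH3.TRE-Luc cells co-treated with compound and 1 nM T3. Measured in the same wells as the luciferase TR readout.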
In general terms: Quantitative high-throughput screening tests each substance at several concentrations.

Test [2] can be described thus: qHTS assay to identify small molecule antagonists of the thyroid receptor (TR) signaling pathway (AID 743065). Also: nearly all actives have a fitted effect of over 55% in size. In outline:
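GH3.TRE-Luc rat pituitary cells (two TREs driving luciferase) were dosed with compound, then stimulated with 1 nM T3 (final) for 23.5 h at 37 C. ONE-Glo luminescence was the read-out, with CellTiter-Fluor fluorescence as the cytotoxicity counter-screen.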

The test system of test [3] is thyroid hormone receptor (rat, GH3 cells). The experiment in a line: qHTS assay to identify small molecule agonists of the thyroid receptor (TR) signaling pathway (AID 743066; calls by dose curve).
In test [4] the target is Estrogen receptor (Homo sapiens) (UniProt P03372). As to the kind of experiment: qHTS assay to identify small molecule antagonists of the estrogen receptor alpha (ER-alpha) signaling pathway (AID 743069; active = well fitted curve in the direction sought with a large enough effect in the signal ratio in the repeat runs, not every such curve was filed as active; inconclusive = weak or mixed curves, or effect the other way; inactive = no such curve, though single readings can be large or run the other way; the % refers to the signal ratio). Summed up:
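Beta-lactamase FRET fluorescence is read after 2 hr at room temperature with LiveBLAzer B/G substrate. Before that, ER-alpha-bla HEK293 cells sit 4 hr after plating, then receive compound plus 17beta-estradiol and incubate 18 hr at 37C.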

Test [5] is described as follows: qHTS assay to identify small molecule antagonists of the estrogen receptor alpha (ER-alpha) signaling pathway - cell viability counter screen (AID 743074; calls by dose curve;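 also: HEK293 cells carrying ER-alpha-UAS-bla reporter stimulated with 17beta-estradiol; nearly all actives have a fitted effect of over 45% in size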).
Test [6] concerns the target Estrogen receptor (Homo sapiens) (UniProt P03372). The experiment in a line: qHTS assay to identify small molecule agonists of the estrogen receptor alpha (ER-alpha) signaling pathway (AID 743075; calls by dose curve;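 also: HEK293 GripTite cells with ER-alpha and UAS-driven beta-lactamase reporter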).
Test [7] shares this target. As to the kind of experiment: qHTS assay to identify small molecule agonists of the estrogen receptor alpha (ER-alpha) signaling pathway using the BG1 cell line (AID 743079). Also: nearly all actives have a fitted effect of over 20% in size.
Test [8] in a line: qHTS assay to identify small molecule antagonists of the estrogen receptor alpha (ER-alpha) signaling pathway using the BG1 cell line (AID 743080; calls by dose curve;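 also: BG1 cells stimulated with 17beta-estradiol alongside compound; nearly all actives have a fitted effect of over 25% in size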). Summed up:
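BG1Luc4E2, endogenous ER-alpha, 4xERE-luc; 5 d charcoal-stripped FBS, phenol red free; 24 h plating; cpd + 17beta-estradiol 21.5 h, 37 C/5% CO2; CellTiter-Fluor viability 30 min, then ONE-Glo luciferase 30 min RT.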

A short description of test [9]: qHTS assay to identify small molecule antagonists of the estrogen receptor alpha (ER-alpha) signaling pathway using the BG1 cell line - cell viability counter screen (AID 743081).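 Also: compound given together with 17beta-estradiol as the ER stimulus; nearly all actives have a fitted effect of over 45% in size.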
In another test the target is Aromatase (Homo sapiens) (UniProt P11511). The experiment in a line: qHTS assay to identify aromatase inhibitors (AID 743083). Also: nearly all actives have a fitted effect of over 55% in size.

Where “and” joins values, the source holds several entries; their conditions need not be identical. Equal values may be shown once. Some compounds were tested as several samples or in several runs, with calls that do not always agree. Calls of active or inactive are those of the source. Unless noted, calls follow the shape of the dose curve; as a rule, active = well fitted curve in the direction sought with a large enough effect in the repeat runs; inconclusive = weak or mixed curves; inactive = no such curve, though single readings can be large; an effect the other way counts as inactive or inconclusive.
Potency is read from the fitted curve at half-maximal effect.

Sequence of Estrogen receptor (Homo sapiens) (P03372 whole entry, looked up): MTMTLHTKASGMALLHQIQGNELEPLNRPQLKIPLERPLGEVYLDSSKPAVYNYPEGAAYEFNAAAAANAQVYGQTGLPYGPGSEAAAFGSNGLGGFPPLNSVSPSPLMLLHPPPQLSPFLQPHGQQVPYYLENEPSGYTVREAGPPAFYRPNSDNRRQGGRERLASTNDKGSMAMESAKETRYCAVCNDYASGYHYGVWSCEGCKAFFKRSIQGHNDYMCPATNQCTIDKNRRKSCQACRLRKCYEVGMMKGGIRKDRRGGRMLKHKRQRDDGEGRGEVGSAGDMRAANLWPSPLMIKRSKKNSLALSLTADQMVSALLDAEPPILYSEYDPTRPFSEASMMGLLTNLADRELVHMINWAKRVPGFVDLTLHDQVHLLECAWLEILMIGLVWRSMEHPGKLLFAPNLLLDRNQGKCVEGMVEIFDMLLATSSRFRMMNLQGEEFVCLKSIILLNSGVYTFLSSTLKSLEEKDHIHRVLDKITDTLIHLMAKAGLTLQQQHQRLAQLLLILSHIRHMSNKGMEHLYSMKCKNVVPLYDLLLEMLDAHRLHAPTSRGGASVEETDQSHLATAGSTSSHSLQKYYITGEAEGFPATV
Sequence of Aromatase (Homo sapiens) (P11511 whole entry, looked up): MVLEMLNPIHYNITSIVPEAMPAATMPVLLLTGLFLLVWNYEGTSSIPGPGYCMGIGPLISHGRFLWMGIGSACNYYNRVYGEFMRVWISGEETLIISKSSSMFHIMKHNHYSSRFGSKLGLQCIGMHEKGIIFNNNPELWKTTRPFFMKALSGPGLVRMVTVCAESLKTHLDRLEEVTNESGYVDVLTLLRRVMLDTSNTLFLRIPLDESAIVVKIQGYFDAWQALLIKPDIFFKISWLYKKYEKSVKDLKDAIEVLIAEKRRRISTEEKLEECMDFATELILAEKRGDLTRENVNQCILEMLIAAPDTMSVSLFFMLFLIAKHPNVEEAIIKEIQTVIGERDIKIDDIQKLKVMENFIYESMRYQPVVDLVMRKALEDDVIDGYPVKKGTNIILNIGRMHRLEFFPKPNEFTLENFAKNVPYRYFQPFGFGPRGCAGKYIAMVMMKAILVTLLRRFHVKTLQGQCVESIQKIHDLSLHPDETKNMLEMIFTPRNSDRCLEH

For `Cc1cc(C2(c3cc(C)c(O)cc3C)OS(=O)(=O)c3ccccc32)c(C)cc1O`, the Potency in test [1] was 54.5 µM (active); in test [4], 1.74 µM [inconclusive] (active); in test [6], 1.38 µM [inconclusive] (active) and inactive; in test [7] it was 864 nM (active) and 10.9 µM (active); in test [9] it was 27.3 µM (active) and 24.3 µM (active). The Potency entry in [2], in [3], in test [5] and in [8] was “inactive” throughout.

As for `C=CC(=O)OCCCCCCCC`, the Potency entry in test [1], in test [2], in test [3], in test [4], in test [5] and in test [6] was “inactive” in each case. Also, the Potency entry (in test [7]; in [8]; in test [9]; with Aromatase (Homo sapiens)) was “inactive” each time.

In the case of `CCN(CC)C(=O)Nc1ccc(OCC(O)CNC(C)(C)C)c(C(C)=O)c1` (stereo unspecified), the Potency entry in [1], in test [2], in [3], in [5], in test [6] and in test [7] was “inactive” in each case. The Potency result (in [8]; in test [9]; with Aromatase (Homo sapiens)) was “inactive” throughout.

For `CC(C)(C)c1cc(C(C)(C)C)c(O)c(C(C)(C)C)c1`, the Potency is 27.3 µM (active) in [1], 27.3 µM (active) in test [2] and 9.69 µM (active) in test [3]. Further, the Potency entry in test [5], in test [6], in test [7], in test [8] and in test [9] was “inactive” throughout.

As for `c1ccc2c(c1)CCCC2C1=NCCN1` (stereo unspecified), the Potency entry in [1], in test [2], in test [3], in [4], in test [5] and in test [6] was “inactive” each time. The Potency result (in test [7]; in [8]; in test [9]; in the test with Aromatase (Homo sapiens)) was “inactive” in each case.

For the compound `O=C(Oc1ccccc1)c1ccccc1O`, the Potency entry in test [1], in test [2], in test [3], in test [4], in test [5] and in test [6] was “inactive” in each case. Also, the Potency result (in test [7]; in test [8]; in test [9]; in the test with Aromatase (Homo sapiens)) was “inactive” in each case.

Turning to `Cc1ccc(-c2cc(C(F)(F)F)nn2-c2ccc(S(N)(=O)=O)cc2)cc1`, the Potency in test [1] was 26.6 µM (active) and 48.4 µM (active); in test [2], 23.7 µM (active) and 30.5 µM (active) and 54.5 µM (active); in test [5], “inactive and 43.5 µM (active)”; in test [6] it was 23.9 µM [activator] (active) and inactive; in test [7], 7.5 µM (active); with Aromatase (Homo sapiens) it was 29.8 µM (active) and 30.5 µM (active). Further, the Potency entry in [3], in [8] and in test [9] was “inactive” each time.

As to `COC(=O)/C=C/c1ccccc1`, the Potency entry in test [1], in [2], in [3], in test [4], in test [5] and in test [6] was “inactive” each time. Besides, the Potency result (in [8]; in test [9]; with Aromatase (Homo sapiens)) was “inactive” each time.

In the case of `CC(C)CCCCCCc1ccc(O)cc1`, the Potency in [1] was 17.5 µM (active) and 24.3 µM (active); in [2], 22.1 µM (active) and 21.7 µM (active); in [6], 2.39 µM [inconclusive] (active) and 1.25 µM [inconclusive] (active) and 17.4 µM [inconclusive] (active); in test [7] it was 1.88 µM (active) and 878 nM (active) and 2.17 µM (active); in test [8] it was “inactive and 43.3 µM (active)”; in the test with Aromatase (Homo sapiens) it was 34.4 µM (active). The Potency entry in [3], in [4], in test [5] and in test [9] was “inactive” in each case.

Turning to `Oc1ccc(Cl)cc1Cc1cc(Cl)ccc1O`, the Potency in [1] is 18.8 µM (active) and 15.6 µM (active) and 27.3 µM (active); in test [2], 7.5 µM (active) and 3.12 µM (active) and 5.45 µM (active); in [5], 49.9 µM (active) and 38.9 µM (active); in test [8] it was 33.5 µM (active); with Aromatase (Homo sapiens), 29.8 µM (active) and 30.6 µM (active). Besides, the Potency result in test [3], in test [4], in test [6] and in test [9] was “inactive” throughout.

As for `CCOc1ccc2c(c1)C(C)=CC(C)(C)N2`, the Potency result in [1], in [3], in test [4], in [5], in [6] and in test [7] was “inactive” each time. For the same compound, the Potency result (in test [8]; in [9]; with Aromatase (Homo sapiens)) was “inactive” throughout. Moreover, in test [2], the Potency is 33.5 µM (active).

On to `CCCCC/C=C/CC1CC(=O)OC1=O` (stereo unspecified), for which the Potency result in test [1], in [2], in [3], in test [5], in test [6] and in [7] was “inactive” each time. Also, the Potency result (in test [8]; in test [9]; in the test with Aromatase (Homo sapiens)) was “inactive” throughout.

As to `CC(=O)CC(C)=O`, the Potency result in test [1], in test [2], in [3], in test [5], in test [6] and in [7] was “inactive” each time. Also, the Potency entry (in [8]; in test [9]; in the test with Aromatase (Homo sapiens)) was “inactive” each time.

Take `CC(C)CCOC(=O)c1ccc(N(C)C)cc1`: the Potency entry in test [1], in test [2], in test [3], in [4], in test [5] and in test [6] was “inactive” in each case. Moreover, the Potency entry (in test [9]; with Aromatase (Homo sapiens)) was “inactive” throughout. In addition, in test [7], the Potency is 11.9 µM (active).

`NC(N)=Nc1nc(CSCC/C(N)=N/S(N)(=O)=O)cs1`: the Potency result in [1], in [2], in [3], in test [5], in [6] and in [7] was “inactive” each time. Further, the Potency entry (in test [8]; in test [9]; with Aromatase (Homo sapiens)) was “inactive” in each case.

As to `CC(C(O)c1ccc(O)cc1)N1CCC(Cc2ccccc2)CC1` (stereo unspecified), the Potency in test [1] was 21.1 µM (active); in [2], 23.7 µM (active). For the same compound, the Potency entry (in [3]; in test [4]; in test [5]; in test [6]; in [7]; with Aromatase (Homo sapiens)) was “inactive” throughout.

As for `CCCCCCCCCCCCCCCCCl`, the Potency result in test [1], in test [2], in test [3], in test [5], in [6] and in test [7] was “inactive” throughout. Moreover, the Potency result (in test [8]; in [9]; with Aromatase (Homo sapiens)) was “inactive” throughout.
